Measurements: PubChem BioAssay AID795 (NMMLSC, 2007)
The campaign covered roughly 24,000 compounds. About 130 (0.54%) were called active. The sample holds actives, similar compounds and a random draw of the others, so the mix is not that of the screen.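 Rule for the calls: active = side scatter shift above 30%; inactive = the rest.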

assay: inducers of granularity increase in LNCaP cells – cell-based, flow cytometry side scatter, primary screen (AID 795); conditions: LNCaP differentiation, 4 d, at 10 µM, active compounds read high;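 note: androgen-responsive LNCaP prostate cancer cells in charcoal-stripped serum medium; percent of cells past a gate set so DMSO wells show 10% shift; higher shift means more granular cells and more differentiation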

Side scatter shift, inactive:
CCOC(=O)Nc1ccccc1N1C(=O)c2ccccc2C1=O 8%, CC(=O)Nc1cc2ccc(OC(C)=O)cc2oc1=O 10%, COCCCNC(=O)c1ccc(CNS(=O)(=O)c2ccc(NC(C)=O)cc2)cc1 15%, CCOC(=O)C1CCCN(C(=O)c2ccc(CS(=O)(=O)c3ccc(Br)cc3)o2)C1 (configuration not stated) 8%, Cc1nc(NC(=O)C23CCC(C)(C(=O)O2)C3(C)C)sc1C (configuration not stated) 4%, Cc1ccc(C(=O)N(CN2CCCC2=O)c2ccc(F)cc2)cc1 15%, O=C(CSc1nc2[nH]ncc2c(=O)n1-c1ccccc1)N1CCCc2ccccc21 5%, O=C(COC(=O)c1ccccc1C(=O)c1ccccc1)c1ccco1 7%, O=C(NCCCN1CCOCC1)c1cc(-c2ccc(Cl)cc2)on1 8%, CCCC(=O)N1c2ccccc2NC2=C(C(=O)CCC2)C1c1ccc(F)cc1 (configuration not stated) 12%, O=C(c1ccc(=O)[nH]c1)N(Cc1ccco1)C1(C(=O)NC2CCCCC2)CCCCC1 1%, O=C(CCCn1c(SCC(=O)c2ccc(F)cc2)nc2ccccc2c1=O)NCc1ccco1 8%, CC(NC(=O)COc1ccccc1)C(=O)NC1=NCCS1 (configuration not stated) 13%, O=C(Nc1ccccc1C(F)(F)F)c1cc(-c2ccc(O)cc2)on1 5%, CCOc1ccc(C(=O)N(Cc2ccc(N(C)C)cc2)C2CCS(=O)(=O)C2)cc1 (configuration not stated) 12%, CCn1cc(C(=O)N2CCN(C3CCCCC3)CC2)c2cc(OC)c(OC)cc2c1=O 7%, CCN(c1ccc2c(c1)OCO2)S(=O)(=O)c1cc(Br)cc2c1N(C(=O)C1CC1)CC2 6%, Cc1cccc(CSc2nnc(Cn3c(=O)sc4ccccc43)n2C)c1 9%, CCCN1CCN(C(=O)Cn2ncc3ccccc32)CC1 6%, CCCN1CCN(CCCNC(=O)CN2C(=O)COc3ccccc32)CC1 7%, Cc1c(NC(=O)C(C)OC(=O)c2cc3c4ccccc4n(C)c3s2)c(=O)n(-c2ccccc2)n1C (configuration not stated) 7%, CCOC(=O)c1cccc(NC(=O)CCc2c(C)nc3ncnn3c2C)c1 4%, Cc1ccccc1N1CC(c2nc3ccccc3[nH]2)CC1=O (configuration not stated) 6%, Cc1ccc(-c2noc(-c3ccccc3C(=O)NCC3CCCO3)n2)cc1 (configuration not stated) 5%, O=C(CC(Cc1ccccc1)C(=O)O)NCCc1ccc2c(c1)OCO2 (configuration not stated) 6%, O=C(CSc1nnc2ccccn12)c1ccccc1 3%, O=C(OCc1ccccc1F)c1ccc2c(c1)OCCO2 10%
